Test results published in the supplement of paper PMC11150407.
Structures can show the parent of a compound that is named as a salt. In all, about 2,100 compounds went through this assay and about 180 (8.6%) showed an effect of 50% or more. The sample holds strong results, similar compounds and a random draw of the others, so the mix is not that of the screen.

System: MOLM1 and UCSD/AML1 (averaged)
Assay: cell viability relative to DMSO control (POC); higher = less growth inhibition
Conditions: 1 µM; 72 h
Protocol: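 Primary viability screen in the 3q26 EVI1-high AML cell lines MOLM1 and UCSD/AML1 (1.5e3 cells/well, 384-well), compounds at 1 uM for 72 h. ATP CellTiter-Glo read-out given as percent of viable cells over DMSO control (POC), averaged over duplicates. DMSO was the negative control and 5 uM etoposide the positive control. This mapping covers the MicroSource Spectrum and Selleck anticancer libraries (drug names).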

Compound	cell viability [%]
O=C(O)Cc1cc(I)c(Oc2cc(I)c(O)c(I)c2)c(I)c1	97.8
CC(=O)O[C@@H]1C[C@H]2C(C)(C)C(=O)C=C[C@]2(C)[C@H]2CC[C@@]3(C)[C@H](c4ccoc4)OC(=O)[C@H]4O[C@]43[C@@]21C	82.8
COC1(C)CCC2OC2(C)CCC2C1CC2(C)C (configuration not stated)	102
CC(C)=CCC[C@](C)(O)C1CC=C(C)CC1 (some centres not stated)	105
COc1cc2nccc(Oc3ccc(NC(=O)NC4CC4)c(Cl)c3)c2cc1C(N)=O [E7080 (Lenvatinib)]	58
COc1cc2nccc(Oc3ccc(NC(=O)Nc4cc(C)on4)c(Cl)c3)c2cc1OC [Tivozanib (AV-951)]	31.8
O=C(Oc1cc(O)cc2c1C[C@@H](OC(=O)c1cc(O)c(O)c(O)c1)[C@@H](c1cc(O)c(O)c(O)c1)O2)c1cc(O)c(O)c(O)c1	104
Cc1cc(O)c(C=O)c2c1C(=O)Oc1c(COC(=O)/C=C/C(=O)O)c(O)c(C(=O)O)c(C)c1O2	104
Cc1ccc2c(=O)c3cccc(CC(=O)O)c3oc2c1C	99.8
Cc1coc2c1C(=O)C(=O)c1c-2ccc2c1CCCC2(C)C	118
C=CC(C1=CC(=O)C(OC)=CC1=O)c1ccccc1 (configuration not stated)	79.2
C=CC(C1=CC(=O)C=CC1=O)c1ccccc1 (configuration not stated)	103
C=C[C@@H](C1=CC(=O)C(OC)=C(OC)C1=O)c1ccccc1	8.05
CC1=C2C(O)C(=O)OC3CC4C(C)(C)C(=O)C=C[C@]4(C)C(CC1)[C@]23C (some centres not stated)	89.3
CCCS(=O)(=O)Nc1ccc(F)c(C(=O)c2c[nH]c3ncc(-c4ccc(Cl)cc4)cc23)c1F [Vemurafenib (PLX4032)]	114
COc1ncc(-c2ccc3nccc(-c4ccnnc4)c3c2)cc1NS(=O)(=O)c1ccc(F)cc1F	12.4
COc1ccc2c(C)cc(=O)oc2c1	110
COC(=O)CC1C(C)(C)C(OC(C)=O)[C@@H]2[C@@H](OC(C)=O)[C@]34O[C@@]2(O)[C@]1(C)C3CC[C@]1(C)C4=CC(=O)O[C@H]1c1ccoc1 (some centres not stated)	83.6
O=C(OCC(O)CO)c1ccccc1Nc1ccnc2cc(Cl)ccc12 (configuration not stated)	104
O=C(NOCC1CC1)c1ccc(F)c(F)c1Nc1ccc(I)cc1Cl	33.2
O=C(NOC[C@H](O)CO)c1ccc(F)c(F)c1Nc1ccc(I)cc1F	49.5
NC(C(=O)O)C(O)C(=O)O (stereo not drawn) [d,l-threo-3-HYDROXYASPARTIC ACID]	129
CC(=O)OC1CCC2(C)C(=CCC3C2CCC2(C)C(C(C)CCCC(C)C)CCC32)C1 (configuration not stated)	97.3
COc1cc(O)cc(OC)c1OC	95.9

Compound	cell viability [%]
COC(=O)/C(=C1/OC(=O)C(c2ccccc2)=C1O)c1ccccc1	102
C[C@@H](N)[C@H]1CC[C@H](C(=O)Nc2ccncc2)CC1	102
Cc1cc(Nc2cc(N3CCN(C)CC3)nc(/C=C/c3ccccc3)n2)n[nH]1	19.9
Cc1cc(Nc2cc(N3CCN(C)CC3)nc(Sc3ccc(NC(=O)C4CC4)cc3)n2)n[nH]1 [VX-680 (MK-0457, Tozasertib)]	22
COc1cc2oc3cc(OC)c(OC)c(CC=C(C)C)c3c(=O)c2c(OC)c1CC=C(C)C	104
O=c1cc(-c2ccccc2)oc2cc(O)c(O)c(O)c12	86
CC1(C)C(O[C@@H]2OC[C@@H](O)[C@H](O)[C@H]2O)CC[C@]23CC24CC[C@]2(C)[C@@H]([C@@]5(C)CC[C@@H](C(C)(C)O)O5)[C@H](O)C[C@@]2(C)C4C[C@@H](O[C@@H]2O[C@H](CO)[C@@H](O)[C@H](O)[C@H]2O)C13 (some centres not stated)	91.9
CC(C)[C@@H]1CC[C@@H](C)C[C@H]1OC(=O)c1ccccc1	109
NC(=O)NCCC[C@H](N)C(=O)O	93.7
C=CCCCCCCCCCCCc1ccco1	109
Nc1cc(C(F)(F)F)c(-c2cc(N3CCOCC3)nc(N3CCOCC3)n2)cn1	26.9
COc1c(CC(=O)c2cc3c(cc2O)OC(C)(C)C(O)C3)ccc2c1C=CC(C)(C)O2 (configuration not stated)	98
N[C@@H](C(=O)O)[C@@H](O)[C@H](O)[C@H](O)CO	106
CCNC(=O)CC[C@H](N)C(=O)O	92.2
Cc1ccc(NC(=O)c2ccc(CN3CCN(C)CC3)cc2)cc1Nc1nc(-c2cccnc2)cs1 [Masitinib (AB1010)]	25.7
Cc1ccc(NC(=O)c2ccc(CN3CCN(C)CC3)cc2)cc1Nc1nccc(-c2cccnc2)n1 [Imatinib Mesylate]	37.8
Cc1cccc(Nc2nc(-c3ccncc3)cs2)c1	98.9
Cc1cn(-c2cc(NC(=O)c3ccc(C)c(Nc4nccc(-c5cccnc5)n4)c3)cc(C(F)(F)F)c2)cn1 [Nilotinib (AMN-107)]	50.6
CO[C@H]1[C@H](O)[C@@H](O)[C@H](O)[C@H](O)[C@H]1O	95.8
COc1ccc2c(=O)c(OC)c(-c3ccccc3)oc2c1	89.8
COc1cc(-c2coc3cc(OC)c(OC)c(OC)c3c2=O)cc(OC)c1OC	96
C=C1/C(=C\C=C2/CCC[C@]3(C)[C@@H]([C@H](C)/C=C/[C@H](C)C(C)C)CC[C@@H]23)C[C@@H](O)C[C@@H]1O [Doxercalciferol (Hectorol)]	99.3
CC(=O)NCCc1ccc(O)c(-c2c(O)c(O)c3c(c2O)C(=O)c2c(cc(O)c(C(=O)O)c2C(=O)O)C3=O)c1	102
